Screening results deposited in PubChem BioAssay by National Center for Advancing Translational Sciences (NCATS).
Only some compounds are listed: those with a hit (about 12% of all), similar ones and a draw of the others.
Sfp PPTase inh = inhibitors of Bacillus subtilis Sfp phosphopantetheinyl transferase. Potency, µM, for the others: largest response in the series, negative = inhibition, hits mostly inhibitors. Q9F4F7. 310,000 compounds, 3.5% hits. Biochemical Sfp PPTase activity, qHTS. AID 1490;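 also: the enzyme is Sfp with the accession as filed and its product quenches rhodamine fluorescence; 0% = enzyme reaction without inhibitor and -100% = no enzyme wells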
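Reaction rates are the 30-min fluorescence difference (ex 525, em 598 nm) in wells containing 15 nM Sfp, 5 uM rhodamine-CoA and 12.5 uM BHQ-2-YbbR at pH 7.6 with 10 mM MgCl2.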
HP1b binding inh = blocks HP1-beta chromodomain binding to methylated histone tails; 390,000 compounds, 0.56% hits; AlphaScreen HP1-beta / biotin-H3K9me3 peptide binding; Potency, µM (top dose mostly 114 µM), inactives show at the highest dose activity change, negative = inhibition, usual class: inhibitors; also: nearly all actives have a fitted effect of over 70% in size
Target sequence (P83916 whole entry, looked up): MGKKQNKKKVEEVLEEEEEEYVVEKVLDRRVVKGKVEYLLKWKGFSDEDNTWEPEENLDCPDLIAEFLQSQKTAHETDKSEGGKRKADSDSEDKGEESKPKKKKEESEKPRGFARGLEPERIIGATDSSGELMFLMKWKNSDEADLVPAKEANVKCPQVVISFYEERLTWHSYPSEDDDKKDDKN
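HP1-beta protein (50 nM final) preincubated 30 min at room temperature with biotinylated H3(1-18)K9me3 peptide (50 nM) in PBS pH 7.4, 0.01% Tween-20, then compound added for 30 min. AlphaScreen streptavidin donor/nickel chelate acceptor beads (10 ug/mL final), 30 min dark, luminescence read.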
G9a inh = G9a (human) methyltransferase inhibition | AID 504332 | 350,000 compounds, 8.8% hits | Q96KQ7 | G9a H3K9 monomethylation, AlphaScreen, 2 h | Potency, µM (top dose mostly 102 µM), inactives show at the top dose activity, negative = inhibition, hits mostly inhibitors; also: % is scaled to controls: 0 for no effect and ±100 for the full control effect; nearly all actives have a fitted effect of over 75% in size
Target sequence (Q96KQ7 913-1193 limits assumed): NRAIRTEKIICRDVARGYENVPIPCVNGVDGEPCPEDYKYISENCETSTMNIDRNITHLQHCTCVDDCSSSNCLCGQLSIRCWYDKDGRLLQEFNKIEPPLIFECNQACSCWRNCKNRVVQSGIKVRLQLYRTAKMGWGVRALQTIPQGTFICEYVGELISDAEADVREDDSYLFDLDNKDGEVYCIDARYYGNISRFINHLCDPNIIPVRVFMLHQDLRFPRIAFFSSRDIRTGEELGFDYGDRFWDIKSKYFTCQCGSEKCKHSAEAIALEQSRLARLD
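G9a (20 nM) was preincubated 15 min with compound, then reacted 2 h at room temperature with 500 nM biotin-H3K9 peptide and 20 µM SAM. Monomethyl-H3K9 detected by AlphaScreen using anti-H3K9me1 antibody.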
JMJD2A Tudor inh = blocks the human JMJD2A Tudor domain; O75164; AlphaScreen JMJD2A-Tudor / H3K4me3 peptide binding; Potency, µM (series often up to 114 µM), for inactives: at the top dose activity change, negative = inhibition, most hits filed as inhibitors; 390,000 compounds, 4.4% hits; also: % is scaled to controls: 0 for no effect and ±100 for the full control effect; nearly all actives have a fitted effect of over 50% in size
L3MBTL1 block = L3MBTL1 (human) inhibition. AlphaScreen L3MBTL1–H3K9me1 peptide binding. 230,000 compounds, 0.66% hits. Potency, µM (series often up to 57.1 µM), for inactives: top-dose activity, negative = inhibition, hits mostly inhibitors; also: % is scaled to controls: 0 for no effect and ±100 for the full control effect; nearly all actives have a fitted effect of over 60% in size
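AlphaScreen proximity signal between nickel-chelate acceptor and streptavidin donor beads (final 10 ug/mL) reports binding of 50 nM L3MBTL1 to 75 nM biotin-H3 K9me1 peptide; complex incubated with compounds 30 min at room temperature; cefsulodin titration as control.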
BAZ2B inh = inhibitors of human BAZ2B bromodomain | AlphaScreen BAZ2B-H3K14Ac peptide displacement | 360,000 compounds, 4.4% hits | Potency, µM (top dose mostly 114 µM), for the others: top-dose activity change, negative = inhibition, most hits filed as inhibitors | AID 504333 | Q9UIF8; also: % is scaled to controls: 0 for no effect and ±100 for the full control effect; nearly all actives have a fitted effect of over 60% in size
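Complex of BAZ2B and biotin-H3K14Ac (50 nM apiece) forms over 30 min at RT, then faces library compounds up to 110 uM for another 30 min; AlphaScreen beads added, 20 min dark incubation, luminescence read.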
* marks the source's active call; other numbers are inactive results; ? = inconclusive; . = no result shown; [ ] = remark or other dose. Calls follow the shape of the dose curve; as a rule, active = well fitted curve in the direction sought with a large enough effect; inconclusive = small, poorly fitted or top-dose-only effect, or another doubt; inactive = no such curve, though single readings can be large; an effect the other way counts as inactive or inconclusive. Potency is read from the fitted curve at half-maximal effect.

SMILES | Sfp PPTase inh | HP1b binding inh | G9a inh | JMJD2A Tudor inh | L3MBTL1 block | BAZ2B inh
COc1ccc(-c2nc3cnc(Nc4cccc(OC)c4)nc3n(C)c2=O)cc1 | 9.6% | . | 11.5%[0.501 µM] | . | . | .
CCc1nnc(NC(=O)c2ccc(S(=O)(=O)N(C)c3ccccc3)cc2)o1 | 18.6% | 5.9% | -18.6% | 25.1µM* | . | .
COc1cc(OC)c2ccc(=O)oc2c1C(CCN1CCCC1)c1ccc(N(C)C)cc1 (configuration not stated) | 11.2% | -22.1% | -8.7%[59 µM] | 56.2µM* | . | 39.8µM*
CCN1/C(=C/c2ccc3cc(C)ccc3[n+]2CC)Sc2cc(C)ccc21 | ? | -31.8% | 22.4µM* | ? | -4.9% | 39.8µM*
COC(=O)c1ccc(C)c(NC(=O)CCc2cc(OC)c(OC)c(OC)c2)c1 | 3.5% | 19.1% | 44.7µM* | 8.4% | -5.3% | -2.0%
COc1cc(NS(=O)(=O)c2ccc(NC(=S)NC(=O)c3ccco3)cc2)nc(OC)n1 | -24.9% | 9.9% | . | -11.6% | . | ?
CC1=Nc2ccccc2N=C(NC(=O)/C=C/C(=O)O)C1c1ccccc1 (configuration not stated) | 15.5% | 44.3% | 11.2µM* | -16.2% | 2.5% | -27.2%
Cn1c2c(c(=O)n(C)c1=O)C(c1ccc(F)cc1)C(C#N)=C(N)O2 (configuration not stated) | 2.3% | 19.7% | 44.7µM* | -6.5% | -11.3% | -14.9%
O=C(Nc1cccc(-c2cccc(Cl)c2)c1)C1CCN(Cc2ccccn2)CC1 | -28.4% | 45.7% | 44.7µM* | -31.0% | . | 6.3%
CCCCN(C)S(=O)(=O)c1ccc(NC2=NS(=O)(=O)c3ccccc32)cc1 | . | 23.2% | -17.6%[59 µM] | -8.9% | . | -0.1%
CN(CC(=O)N1CCN(Cc2ccccc2)CC1)S(=O)(=O)c1ccc(F)cc1 | 0.7% | 18.9% | . | -13.0% | . | 5.6%
CC12CCC(/C(=N/O)C1=O)C2(C)C (configuration not stated) | 3.3% | 27.3% | . | -9.0% | . | .
CC(C)Oc1ccc(C(=O)N(Cc2ccco2)Cc2cccs2)cc1 | . | 16.0% | 10.7%[59 µM] | -19.2% | . | 9.0%
COc1ccc(Cc2nn3c(Cn4nnc5ccccc54)nnc3s2)cc1 | 15.8µM* | ? | 1.58µM* | 89.1µM* | -0.4% | -38.4%
CCC(=O)N(Cc1ccc(S(N)(=O)=O)cc1)C1CC(=O)N(c2ccc(OC)cc2)C1=O (configuration not stated) | -8.8% | 59.3% | 8.91µM* | -11.2% | -0.7% | -3.3%
COc1cccc(NC(=O)Cn2nnc(C(=O)NCc3cccs3)c2N)c1 | 5.8% | 44.3% | 5.1% | -0.7% | . | -23.7%
COc1ccc(/C=C/C(=O)NC(=S)Nc2ccc(S(=O)(=O)Nc3nccnc3OC)cc2)cc1 | ? | -12.4% | ? | -12.2% | -10.2% | -34.1%
O=C(CNC1CCCCCC1)Nc1ccccc1N1CCCCC1 | ? | ? | ? | 1.41µM* | 2.7% | ?
Cc1nnc(N/N=C/c2ccco2)n1N | -15.4% | 10.4% | 23.5% | 25.1µM* | . | -5.2%
O=C(CNCC1CCCCC1)Nc1ccccc1N1CCCCC1 | ? | -25.0% | ? | -75.6%[57.1 µM] | 2.8% | ?
Cc1cc(C)c(OCCCCN(C)Cc2ccccc2)c(C)c1 | ? | ? | 1.26µM* | 7.08µM* | 1.6% | ?
CCc1cc(CNC(=O)CC2C(=O)NCCN2Cc2ccc(-c3ccccc3)cc2)on1 (configuration not stated) | -2.8% | 19.5% | 50.1µM* | -22.2% | . | -25.4%
COc1ccc(CCNC(=O)C2CCCN(c3nc4c(C)cc(C)cc4s3)C2)cc1OC (configuration not stated) | . | 12.2% | 1.9%[59 µM] | -20.7% | . | 0.5%
COc1ccc(C2=NN(C)C(=NCc3ccccc3)SC2)cc1 | 0.6% | . | . | 66.9% | 11.7% | 31.1%
CC1Cc2cc(S(=O)(=O)NCc3ccc(F)cc3)ccc2N1C(=O)C1CCC1 (configuration not stated) | . | 33.9% | -5.4%[59 µM] | -14.4% | . | 1.1%
O=C(O)c1ccccc1NCc1ccncc1 | 1.7% | 31.5% | 39.8µM* | -4.5% | -0.2% | -39.0%
Cc1ccc(C(=O)Oc2c(S(=O)(=O)c3ccccc3)c(C)nn2-c2ccccc2)cc1 | . | 6.5% | ? | 14.1µM* | . | ?
